Test results as given in PubChem BioAssay (EPA / NIEHS).
“And” between values parts separate entries of the source, which are not always exact repeats. Equal values may be shown once. Some compounds were tested as several samples or in several runs, with calls that do not always agree. The source made the active and inactive calls. How the source made its calls: active means hit-call score of the fitted dose curve at least 0.9, where 1 is the maximum; inactive means score below 0.9.

test system: not listed separately; assay: ATG_PBREM_CIS: Attagene CIS-FACTORIAL HepG2 Assay for human Phenobarbital-responsive Enhancer Module (PBREM) (AID 2282955); conditions: HepG2 PBREM cis-reporter, Attagene multiplexed transcription; actives raise or lower the signal
Method in brief: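 Readout: reporter mRNA, fluorescent RT-PCR fragments separated by capillary electrophoresis. System: HepG2 transiently transfected with cis-regulated reporter units. Exposure: 24 h. Analysis: bidirectional, DMSO baseline.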

Structure (SMILES)	AC50	outcome
CCc1c(Br)c(Br)c(Br)c(Br)c1Br	23.7 µM (active)	–
CC(C)OC(=O)c1ccccc1C(=O)OC(C)C	–	inactive
CCc1ccc(C(c2ccc(CC)cc2)C(Cl)Cl)cc1	–	inactive
COC(=O)CCC(F)(F)C(F)(F)C(F)(F)C(F)(F)F	–	inactive
C=CC(=O)OCC(F)(F)C(F)(F)C(F)(F)C(F)(F)C(F)(F)C(F)(F)C(F)(F)F	–	inactive
O=C(O)C(F)(F)C(F)(F)OC(F)(F)F	–	inactive
O=C(Cl)C(F)(F)C(F)(F)C(F)(F)C(F)(F)C(F)(F)C(F)(F)C(F)(F)C(F)(F)F	–	inactive
C=CC(F)(F)C(F)(F)C(F)(F)C(F)(F)C(F)(F)C(F)(F)C(F)(F)C(F)(F)F	–	inactive
Cc1ccc(S(=O)(=O)OCC(F)(F)C(F)(F)C(F)(F)C(F)(F)C(F)(F)C(F)F)cc1	–	inactive
C=C(C)C(=O)OCC(F)(F)C(F)(F)C(F)(F)C(F)(F)C(F)(F)C(F)(F)C(F)(F)F	–	inactive
CCCCCC=O	–	inactive
Cc1cc(C)cc(O)c1	–	inactive

target: Paired box protein Pax-6 (Homo sapiens) (UniProt P26367); assay: ATG_Pax6_CIS: Attagene CIS-FACTORIAL HepG2 Assay for human Paired Box 6 (PAX6) (AID 2282956); conditions: HepG2 CIS-FACTORIAL PAX6 reporter transcription, RNA readout; actives raise or lower the signal
Method in brief: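 Fluorescent RT-PCR products separated by capillary electrophoresis report PAX6-linked promoter mRNA in HepG2 cells 24 h post-dose. Curves fitted bidirectionally, DMSO as negative control.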

Paired box protein Pax-6 (Homo sapiens), sequence (P26367 whole entry, looked up): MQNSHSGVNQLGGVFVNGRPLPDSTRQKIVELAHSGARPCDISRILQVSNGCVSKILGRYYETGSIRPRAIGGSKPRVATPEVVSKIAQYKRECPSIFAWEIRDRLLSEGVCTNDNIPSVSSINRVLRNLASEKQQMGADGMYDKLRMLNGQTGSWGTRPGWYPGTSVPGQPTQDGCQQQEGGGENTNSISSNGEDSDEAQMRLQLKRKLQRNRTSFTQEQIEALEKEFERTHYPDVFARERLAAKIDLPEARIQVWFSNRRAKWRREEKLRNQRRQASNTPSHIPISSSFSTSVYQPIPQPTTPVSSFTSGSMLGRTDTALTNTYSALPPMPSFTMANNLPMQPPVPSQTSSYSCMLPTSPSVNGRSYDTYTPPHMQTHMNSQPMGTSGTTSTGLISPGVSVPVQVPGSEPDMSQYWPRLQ

Structure (SMILES)	outcome	AC50
Nc1ccc(S(=O)(=O)Nc2nccs2)cc1	inactive	–
C=C(C)C(=O)OCC(F)(F)C(F)(F)C(F)(F)F	inactive	–
O=P(O)(O)OCCC(F)(F)C(F)(F)C(F)(F)C(F)(F)C(F)(F)C(F)(F)F	inactive	–
CC(=O)Nc1ccc(N=Nc2cc(C)ccc2O)cc1	inactive	–
FC(F)(F)C(F)(F)C(F)(F)C(F)(F)CCI	inactive	–
CCc1c(Br)c(Br)c(Br)c(Br)c1Br	inactive	–
CC(C)(C)c1ccc(OC2CCCCC2O)cc1 (stereo unspecified)	inactive	–
CC(C)OC(=O)c1ccccc1C(=O)OC(C)C	inactive	–
OC[C@@H](O)[C@@H](O)[C@H](O)[C@@H](O)CO	inactive	–
CN(C)Cc1ccccc1O	inactive	–
CCc1ccc(C(c2ccc(CC)cc2)C(Cl)Cl)cc1	inactive	–
CC(C)c1ccccc1N	inactive	–
C1COCCN1	inactive	–
COC(=O)CCC(F)(F)C(F)(F)C(F)(F)C(F)(F)F	inactive	–
C=CC(=O)OCC(F)(F)C(F)(F)C(F)(F)C(F)(F)C(F)(F)C(F)(F)C(F)(F)F	inactive	–
O=S(=O)(O)c1ccc2ccccc2c1	inactive	–
CCCCC(CC)COP(=O)(O)OCC(CC)CCCC (stereo unspecified)	inactive	–
COC(=O)C1CCC(C(=O)OC)CC1 (stereo unspecified)	inactive	–

Structure (SMILES)	outcome	AC50
Nc1cc(Cl)c(N)c(Cl)c1	inactive	–
O=C(O)C(F)(F)C(F)(F)OC(F)(F)F	inactive	–
CC(C)=CCCC(C)CCOC(=O)C(C)C (stereo unspecified)	inactive	–
N=C(N)C(F)(F)C(F)(F)C(F)(F)C(F)(F)C(F)(F)C(F)(F)C(F)(F)F	inactive	–
O=C(Cl)C(F)(F)C(F)(F)C(F)(F)C(F)(F)C(F)(F)C(F)(F)C(F)(F)C(F)(F)F	–	54.1 µM (active)
C=CC(F)(F)C(F)(F)C(F)(F)C(F)(F)C(F)(F)C(F)(F)C(F)(F)C(F)(F)F	inactive	–
CS(C)(=O)=O	inactive	–
O=C(O)C(F)(F)C(F)(F)C(F)(F)C(F)(F)C(F)(F)C(F)(F)C(F)(F)C(F)(F)C(F)(F)C(F)(F)C(F)(F)C(F)(F)F	inactive	–
O=C(O)C(F)(F)C(F)(F)C(F)(F)C(F)(F)F	inactive	–
Cc1ccc(S(=O)(=O)OCC(F)(F)C(F)(F)C(F)(F)C(F)(F)C(F)(F)C(F)F)cc1	inactive	–
Cc1ccc(S(=O)(=O)NCl)cc1	inactive	–
C=C(C)C(=O)OCC(F)(F)C(F)(F)C(F)(F)C(F)(F)C(F)(F)C(F)(F)C(F)(F)F	inactive	–
FC(F)(F)C(F)(F)C(F)(F)C(F)(F)C(F)(F)C(F)(F)CCS	inactive	–
CCCCCC=O	inactive	–
CCCCCCCCC(F)(F)C(F)(F)C(F)(F)C(F)(F)C(F)(F)C(F)(F)F	inactive	–
Cc1cc(C)cc(O)c1	inactive	–
O=S(=O)(OCCOC(F)(F)F)C(F)(F)F	inactive	–

test system: not listed separately; assay: ATG_PXRE_CIS: Attagene CIS-FACTORIAL HepG2 Assay for human Pregnane X Receptor Element (PXRE) (AID 2282957); conditions: HepG2 Attagene CIS-FACTORIAL PXRE reporter, mRNA; actives raise or lower the signal
Method in brief: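 Endogenous transcription factor activity in HepG2 was gauged through induction of reporter mRNA driven by a cis-regulating promoter element, sampled 24 h post-treatment. Activity was fitted in both directions against DMSO negative control.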

Structure (SMILES)	outcome	AC50
Nc1ccc(S(=O)(=O)Nc2nccs2)cc1	inactive	–
C=C(C)C(=O)OCC(F)(F)C(F)(F)C(F)(F)F	inactive	–
O=P(O)(O)OCCC(F)(F)C(F)(F)C(F)(F)C(F)(F)C(F)(F)C(F)(F)F	inactive	–
CC(=O)Nc1ccc(N=Nc2cc(C)ccc2O)cc1	–	19.5 µM (active)
FC(F)(F)C(F)(F)C(F)(F)C(F)(F)CCI	inactive	–
CCc1c(Br)c(Br)c(Br)c(Br)c1Br	–	8.3 µM (active)
CC(C)(C)c1ccc(OC2CCCCC2O)cc1 (stereo unspecified)	–	1.73 µM (active)
CC(C)OC(=O)c1ccccc1C(=O)OC(C)C	–	3.7 µM (active)
OC[C@@H](O)[C@@H](O)[C@H](O)[C@@H](O)CO	inactive	26.3 µM (active)
CN(C)Cc1ccccc1O	inactive	–
CCc1ccc(C(c2ccc(CC)cc2)C(Cl)Cl)cc1	–	2.28 µM (active)
CC(C)c1ccccc1N	–	34.9 µM (active)
C1COCCN1	inactive	27.2 µM (active)
COC(=O)CCC(F)(F)C(F)(F)C(F)(F)C(F)(F)F	inactive	–
C=CC(=O)OCC(F)(F)C(F)(F)C(F)(F)C(F)(F)C(F)(F)C(F)(F)C(F)(F)F	inactive	–
O=S(=O)(O)c1ccc2ccccc2c1	–	11.2 µM (active) and 91 µM (active)
CCCCC(CC)COP(=O)(O)OCC(CC)CCCC (stereo unspecified)	–	9.1 µM (active)
COC(=O)C1CCC(C(=O)OC)CC1 (stereo unspecified)	inactive	–

Structure (SMILES)	outcome	AC50
Nc1cc(Cl)c(N)c(Cl)c1	–	37 µM (active)
O=C(O)C(F)(F)C(F)(F)OC(F)(F)F	inactive	–
CC(C)=CCCC(C)CCOC(=O)C(C)C (stereo unspecified)	inactive	–
N=C(N)C(F)(F)C(F)(F)C(F)(F)C(F)(F)C(F)(F)C(F)(F)C(F)(F)F	inactive	–
O=C(Cl)C(F)(F)C(F)(F)C(F)(F)C(F)(F)C(F)(F)C(F)(F)C(F)(F)C(F)(F)F	–	8.97 µM (active)
C=CC(F)(F)C(F)(F)C(F)(F)C(F)(F)C(F)(F)C(F)(F)C(F)(F)C(F)(F)F	inactive	–
CS(C)(=O)=O	–	4.43 µM (active)
O=C(O)C(F)(F)C(F)(F)C(F)(F)C(F)(F)C(F)(F)C(F)(F)C(F)(F)C(F)(F)C(F)(F)C(F)(F)C(F)(F)C(F)(F)F	inactive	–
O=C(O)C(F)(F)C(F)(F)C(F)(F)C(F)(F)F	inactive	–
Cc1ccc(S(=O)(=O)OCC(F)(F)C(F)(F)C(F)(F)C(F)(F)C(F)(F)C(F)F)cc1	–	1.95 µM (active)
Cc1ccc(S(=O)(=O)NCl)cc1	inactive	131 µM (active)
C=C(C)C(=O)OCC(F)(F)C(F)(F)C(F)(F)C(F)(F)C(F)(F)C(F)(F)C(F)(F)F	inactive	–
FC(F)(F)C(F)(F)C(F)(F)C(F)(F)C(F)(F)C(F)(F)CCS	inactive	–
CCCCCC=O	inactive	–
CCCCCCCCC(F)(F)C(F)(F)C(F)(F)C(F)(F)C(F)(F)C(F)(F)F	inactive	–
Cc1cc(C)cc(O)c1	inactive	64.5 µM (active)
O=S(=O)(OCCOC(F)(F)F)C(F)(F)F	inactive	–
